# AmpC inh det: Promiscuous and Specific Inhibitors of AmpC Beta-Lactamase (assay with detergent) | P00811 | purified AmpC, nitrocefin hydrolysis with detergent | Potency, µM (doses to about 28.7 µM) | actives 0.09% (n = 71,000) | AID 584, 2007; active = well fitted curve in the direction sought with a large enough effect; inconclusive = small, poorly fitted or top-dose-only effect
# Target sequence (P00811 whole entry, looked up): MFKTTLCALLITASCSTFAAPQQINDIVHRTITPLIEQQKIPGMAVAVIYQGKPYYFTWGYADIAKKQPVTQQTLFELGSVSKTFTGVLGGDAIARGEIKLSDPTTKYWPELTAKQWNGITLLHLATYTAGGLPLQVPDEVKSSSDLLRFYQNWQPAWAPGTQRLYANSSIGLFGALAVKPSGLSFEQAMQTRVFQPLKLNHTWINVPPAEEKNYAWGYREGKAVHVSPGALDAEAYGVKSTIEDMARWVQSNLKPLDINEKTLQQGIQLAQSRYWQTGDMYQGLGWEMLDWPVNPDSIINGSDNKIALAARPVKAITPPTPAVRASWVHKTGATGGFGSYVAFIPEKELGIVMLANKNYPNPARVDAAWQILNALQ
#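 E. coli AmpC (5.3 nM) in 20 mM phosphate pH 7.0 with 0.01% Triton X-100, preincubated 15 min RT with compound; nitrocefin (2 uL of 800 uM stock) hydrolysis followed by 480 nm absorbance every 20 s over 4 min.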
# SmPrx2 inh: Schistosoma Mansoni Peroxiredoxins (Prx2); Schistosoma mansoni peroxiredoxin 2 (Prx2); S. mansoni Prx2 activity coupled to TGR/GSH (TGR is thioredoxin glutathione reductase), NADPH fluorescence loss, qHTS; Potency, µM; actives 0.07% (n = 65,000); AID 448, 2006
#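 Prx2 activity was followed as the loss of NADPH fluorescence (ex 365/em 450 nm), read every 30 sec for 8 min after H2O2 start. The enzyme mix (50 nM Prx2, 25 nM TGR, GSH, NADPH; pH 7.4 phosphate buffer) was incubated with compound for 15 min at room temperature first.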
# AmpC inh no det: Promiscuous and Specific Inhibitors of AmpC Beta-Lactamase (assay without detergent); AmpC nitrocefin hydrolysis, absorbance 480 nm, no detergent; Potency, µM (highest dose often 28.7 µM); actives 1.8% (n = 71,000); AID 585, 2007
#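 AmpC, 20 mM phosphate pH 7.0; 15 min cpd preinc, RT; start with nitrocefin (800 uM stock); A480 kinetic read, 20 s intervals, 4 min. No-enzyme wells = negative control.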
# Anthrax LT inh: qHTS Assay for Anthrax Lethal Toxin Internalization; Cells, anthrax lethal toxin internalization, FRET ratio (460/530); Potency, µM (highest dose often 40 µM), usual class: inhibitors; actives 0.67% (n = 70,000); also: nearly all actives have a fitted effect of over 50% in size
# Numbers stand for hits; – = inactive; ? = inconclusive; · = not tested or not shown; ! = a repeat was not active; [ ] = remark or other dose. Sampled rows, rich in hits. Any-hit rate of the full collection: about 2.4%. Unless noted, calls follow the shape of the full dose curve.
SMILES,AmpC inh det,SmPrx2 inh,AmpC inh no det,Anthrax LT inh
O=C(CSc1nnc(Cc2cc(=O)[nH]c(=O)[nH]2)n1-c1ccc(F)cc1)NC1CCCC1,–,–,4µM[single pt active],–
C[C@H]1[C@H](C)CC[C@@]2(C(=O)O)CC[C@]3(C)C(=CC[C@@H]4[C@@]5(C)CC[C@H](O)C(C)(C)[C@@H]5CC[C@@]43C)[C@@H]12,–,–,–,7.9µM
CC1CCN(S(=O)(=O)c2ccc3c(c2)oc(=O)n3CC(=O)N2c3ccccc3CC2C)CC1 (stereo not given),–,–,–,?
Cn1cccc1C(=O)N1CCC2(CC1)CN(c1ccccn1)C2,–,–,–,–
Cc1ccc(S(=O)(=O)O[C@@H]2[C@H]([C@@H]3COC(C)(C)O3)O[C@H]3OC(C)(C)O[C@@H]32)cc1,–[5.75 µM],–,–[5.75 µM],–[8 µM]
CCN(CC)CCCNC(=O)c1cc2c(-c3ccc(Cl)cc3)nn(C)c2s1,–,–,3.98µM[single pt active],2.51µM
CNCCCC1c2ccccc2C=Cc2ccccc21,–,–,–,–[3.58 µM]
CCc1cc(=O)oc2cc(C)cc(O)c12,–,–,4µM[single pt active],–
CCCCCCCCCCCCCCCCCC(=O)NC[C@@H](COP(=O)([O-])OCC[N+](C)(C)C)OCC,–,?,–,?
BrCC(Br)C1CCC(Br)C(Br)C1 (stereo not given),–,·,–,16µM
Cn1nc(-c2ccc(Cl)cc2)c2cc(C(=O)NCC3CCCO3)sc21 (stereo not given),–,–,–,?
CCOc1ccc(C(=O)Nc2cc(C)on2)cc1,–,·,–,–
C=CCn1c(COc2ccccc2)nnc1SCc1ccc(C#N)cc1,–,–,–,·
c1ccc(CNc2ncncc2-c2ccoc2)cc1,–,–,–,–
Cc1cccc(CNc2ncncc2-c2ccccc2C)c1,–,–,–,–
CCC/C=C(\CCC)C(NS(=O)(=O)c1ccccc1)c1ccc(C(F)(F)F)cc1 (stereo not given),–,–,12.6µM[single pt active],?
Cc1ccccc1NC(=O)CSc1nc(N)c(C#N)c(-c2cccs2)c1C#N,–,–,10µM,–
CCC[C@@H]1C[C@@]1(CCC)C(NP(=O)(c1ccccc1)c1ccccc1)c1ccc(Cl)cc1 (stereo not given in full),–,–,–,–
CCCCNC(=O)Cn1c(=O)n(C)c2ccccc21,–,–,4µM[single pt active],–
COc1cc2cc3c4c(cc(OC)c(OC)c4c2cc1OC)CCN3C,–,–,–,?
Cc1c(NC(=O)NCCN2C(=O)C3C4C=CC(C4)C3C2=O)c(=O)n(-c2ccccc2)n1C (stereo not given),–,–,4µM[single pt active],–
Cc1ccccc1CSc1nnc(C)c(=O)[nH]1,–,–,3.98µM[single pt active],–
Cc1ccc2c(c1)NC(=O)C(CC(=O)NCc1cccnc1)O2 (stereo not given),–,–,4µM[single pt active],–
O=C(Nc1ccc(F)cc1F)c1cc(-c2ccco2)on1,–,–,–,–
O=C(Nc1nnc(N2CCCCCC2)s1)c1cc(-c2ccc(Br)cc2)on1,–,–,3.98µM[single pt active],–
SMILES,AmpC inh det,SmPrx2 inh,AmpC inh no det,Anthrax LT inh
CCCCC/C=C\C/C=C\C/C=C\C/C=C\CCCC(=O)Nc1ccc(O)cc1,–,–,10µM,?
Nc1ccc(-c2cc(N)n(-c3ccccc3)n2)cc1,–,–,–,?
CC(C)[C@@H](CC(=O)N[C@@H]1CCCC[C@H]1C(=O)N[C@H](CC(=O)N[C@@H](CCC(=O)O)CC(=O)O)Cc1ccccc1)NC(=O)C[C@H](Cc1c[nH]c2ccccc12)NC(=O)[C@@H]1CNCC[C@H]1N,–,–,–,–
COc1ccc(NC(=O)c2nnn(Cc3cccc(F)c3)c2N)c(OC)c1,–,–,2.5µM[single pt active],–
c1ccc(C(c2ccccc2)N2CC3(CCNCC3)C2)cc1,–,–,–,10µM
O=c1c(-c2ccc(F)cc2)nc2cnc(Nc3ccccc3)nc2n1C[C@H]1CCCO1,–,–,–,?
CCN(CC)S(=O)(=O)c1ccc(NC2c3ccccc3C(=O)N2Cc2ccc3c(c2)OCO3)cc1 (stereo not given),–,–,4µM[single pt active],?
CCCc1cc2c(n1CCO)C(C)C1CN(C(=O)c3ccccc3)C(C)(C(=O)OC)C21 (stereo not given),–,–,–,?
CCCCN(C)S(=O)(=O)c1ccc(C(=O)Nc2nnc(-c3cccs3)o2)cc1,–,–,15.8µM,–
CN(C)S(=O)(=O)c1ccc(-c2ccccc2)cc1,–,·,–,7.94µM
CSc1ccc(C2Nc3ccccc3-c3cc(C)nn32)cc1 (stereo not given),–,–,–,12.6µM
CS(=O)(=O)Nc1cccc(-c2cncnc2NCc2cccnc2)c1,–,–,–,–
CN(C)Cc1c[nH]c2ccccc12,–,–,–,?
O=C(Nc1cccc(Br)c1)c1cc2ccccc2o1,–,·,–,5.01µM
CCc1ccc(C2CC(c3ccc(Cl)cc3)n3nc(N)nc3N2)cc1 (stereo not given),–,–,3.98µM[single pt active],–
COC(=O)C1=C(C)N(Cc2ccccc2)[C@]23O[C@](C(=O)OC)(C(=O)N2C1c1ccccc1)C1CCOC(=O)C13 (stereo not given in full),·,·,·,–[8 µM]
COc1ccc(-n2nnnc2S(=O)(=O)CC(=O)N2CCCCC2)cc1,–,?,–,3.16µM
Cn1c(C(=O)NCC2CCCO2)cc2c(=O)n(C)c3ccccc3c21 (stereo not given),–,–,3.98µM[single pt active],–
COc1ccc(N2CCN(CCCNC(=O)CC3Oc4ccc(C)cc4NC3=O)CC2)cc1 (stereo not given),–,–,4µM[single pt active],?
Cc1cccc(-c2nc(CS(=O)CC(=O)N3CCN(C)CC3)c(C)o2)c1 (stereo not given),–,–,4µM[single pt active],–
CO[C@@H]1COC(=O)[C@H](COCc2ccccc2)NC(=O)C/C=C\[C@@H](C)[C@H](OC)COC(=O)[C@@H](C)NC(=O)C/C=C\[C@H]1C,·,·,·,–[8 µM]
ClC(Cl)=C(Cl)Cl,–,·,–,–
O=C(NCCc1ccccc1)c1ccc(-n2cnnn2)cc1,–,–,–,–
O=C(Cn1nc(Cc2cccnc2)c2ccccc2c1=O)N1CCC2(CC1)OCCO2,–,–,–,–
O=C(c1csnn1)N1CCC2(CC1)CCN(c1ccccn1)CC2,–,–,–,–
Cc1ccccc1NS(=O)(=O)c1ccc(C2CNC(=O)C2)cc1 (stereo not given),–,–,–,–
FC(F)(F)c1cc(CN2CCCC3(CCNCC3)C2)cc(C(F)(F)F)c1,–,–,–,–
N=C(N)[C@H](N=Nc1ccccc1)C(N)=O,–[5.75 µM],–,–[5.75 µM],–[8 µM]
CCC/C=C(\CCC)C(NS(=O)(=O)c1ccc(C(F)(F)F)cc1)c1ccccc1 (stereo not given),–,–,–,–
OC(CNCc1ccco1)Cn1c2ccccc2c2ccccc21 (stereo not given),–,–,–,–

# Compound activity: PubChem BioAssay, National Center for Advancing Translational Sciences (NCATS)
